Measured values reported in the supplement of paper PMC10849652.
The full data set covers some 8,800 targets. This sample favours those with a hit. About 0.5% of all pairs of compound and target were hits. Values without a mark were called inactive.

Tests used:
Test in all cases: log2 fold change, soluble protein after heating vs DMSO (PISA); higher = thermal stabilisation; K562 lysate, 10 uM; active = over 0.2 and 3.5 SD of the protein, either way, in both replicates (recomputed)
[1] = compound: Cc1cn(-c2cc(NC(=O)c3ccc(C)c(Nc4nccc(-c5cccnc5)n4)c3)cc(C(F)(F)F)c2)cn1 [nilotinib]
How it was run: (§1)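 Dounce homogenisation of K562 pellets in PBS pH 7.4 with 1 mM MgCl2 produced a crude extract, used at 1 mg/mL protein. Exposure to 10 μM compound lasted 30 min, and aliquots were then heated for 3 min across 48°C-58°C, pooled and brought to 0.5% NP-40 at 4°C. The supernatant after 21,000xg for 90 min was quantified by TMTpro 16plex LC-MS/MS with channel sums equalised. Duplicate values are given as log-two fold change in thermal stability relative to solvent controls.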

[2] = compound: Cc1nc(Nc2n[nH]c3c2CN(C(=O)N[C@H](CN(C)C)c2ccccc2)C3(C)C)c2sccc2n1
How it was run: as §1

[3] = compound: Cc1nc(Nc2ncc(C(=O)Nc3c(C)cccc3Cl)s2)cc(N2CCN(CCO)CC2)n1 [dasatinib]
How it was run: as §1

[4] = compound: Cc1ncc(-c2ccnc(Nc3ccc(S(C)(=O)=O)cc3)n2)n1C(C)C
How it was run: as §1

[5] = compound: Cn1cc(-c2ccc3c(c2)CCN3C(=O)Cc2cccc(C(F)(F)F)c2)c2c(N)ncnc21
How it was run: as §1

[6] = compound: Cn1cc(CNCC2CCN(c3ncc(C(=O)NO)cn3)CC2)c2ccccc21 [quisinostat]
How it was run: as §1

[7] = compound: Cn1cncc1[C@@](N)(c1ccc(Cl)cc1)c1ccc2c(c1)c(-c1cccc(Cl)c1)cc(=O)n2C [tipifarnib]
How it was run: as §1

[8] = compound: NC(=O)Nc1cc(-c2cccc(F)c2)sc1C(=O)N[C@H]1CCCNC1
How it was run: as §1

[9] = compound: NC(=O)c1cnc(N[C@@H]2CCCC[C@@H]2N)nc1Nc1cccc(-n2nccn2)c1
How it was run: as §1

[10] = compound: NC1(c2ccc(-c3nc4ccn5c(=O)[nH]nc5c4cc3-c3ccccc3)cc2)CCC1
How it was run: as §1

[11] = compound: NCC(=O)Nc1ccc(-n2nc(C(F)(F)F)cc2-c2ccc3c(ccc4ccccc43)c2)cc1
How it was run: as §1

[12] = compound: O=C(CCCCCCC(=O)Nc1ccccc1)NO [vorinostat]
How it was run: as §1

[13] = compound: O=C(O)c1ccc2c(c1)nc(Nc1cccc(Cl)c1)c1ccncc12 [silmitasertib]
How it was run: as §1

[14] = compound: O=C1NC(=O)C(c2cnc3ccccn23)=C1c1cn2c3c(cc(F)cc13)CN(C(=O)N1CCCCC1)CC2
How it was run: as §1

[15] = compound: c1cn2cc(-c3ccc4cn[nH]c4c3)nc(Nc3ccc(N4CCOCC4)cc3)c2n1 [entospletinib]
How it was run: as §1

Chain of UniProt Q9UET6 (Q9UET6 whole entry, looked up): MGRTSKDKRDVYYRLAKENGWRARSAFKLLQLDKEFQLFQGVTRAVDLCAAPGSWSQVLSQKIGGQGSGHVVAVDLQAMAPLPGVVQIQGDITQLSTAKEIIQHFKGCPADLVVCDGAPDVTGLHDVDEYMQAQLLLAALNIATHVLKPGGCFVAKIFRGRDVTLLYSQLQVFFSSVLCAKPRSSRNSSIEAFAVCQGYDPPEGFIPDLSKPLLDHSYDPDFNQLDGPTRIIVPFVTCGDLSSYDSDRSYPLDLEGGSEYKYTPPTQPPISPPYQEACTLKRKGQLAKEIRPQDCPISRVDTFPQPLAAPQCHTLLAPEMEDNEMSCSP
Chain of UniProt P41214 (P41214 whole entry, looked up): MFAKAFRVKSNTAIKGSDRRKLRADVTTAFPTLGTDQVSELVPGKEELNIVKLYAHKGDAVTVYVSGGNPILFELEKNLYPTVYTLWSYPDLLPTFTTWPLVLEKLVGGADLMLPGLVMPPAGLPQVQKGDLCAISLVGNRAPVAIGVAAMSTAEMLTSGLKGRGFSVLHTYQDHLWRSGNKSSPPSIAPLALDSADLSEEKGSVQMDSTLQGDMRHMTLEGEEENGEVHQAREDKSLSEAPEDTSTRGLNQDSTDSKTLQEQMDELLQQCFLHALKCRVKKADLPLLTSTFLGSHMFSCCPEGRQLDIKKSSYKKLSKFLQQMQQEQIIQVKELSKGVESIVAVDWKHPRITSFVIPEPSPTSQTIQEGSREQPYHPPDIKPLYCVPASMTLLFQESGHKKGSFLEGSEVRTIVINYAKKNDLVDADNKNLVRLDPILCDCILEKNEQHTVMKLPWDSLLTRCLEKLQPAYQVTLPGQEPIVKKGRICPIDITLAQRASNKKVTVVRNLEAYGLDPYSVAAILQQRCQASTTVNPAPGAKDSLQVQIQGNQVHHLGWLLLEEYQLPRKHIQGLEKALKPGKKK
Chain of UniProt Q96L91 (Q96L91 whole entry, looked up): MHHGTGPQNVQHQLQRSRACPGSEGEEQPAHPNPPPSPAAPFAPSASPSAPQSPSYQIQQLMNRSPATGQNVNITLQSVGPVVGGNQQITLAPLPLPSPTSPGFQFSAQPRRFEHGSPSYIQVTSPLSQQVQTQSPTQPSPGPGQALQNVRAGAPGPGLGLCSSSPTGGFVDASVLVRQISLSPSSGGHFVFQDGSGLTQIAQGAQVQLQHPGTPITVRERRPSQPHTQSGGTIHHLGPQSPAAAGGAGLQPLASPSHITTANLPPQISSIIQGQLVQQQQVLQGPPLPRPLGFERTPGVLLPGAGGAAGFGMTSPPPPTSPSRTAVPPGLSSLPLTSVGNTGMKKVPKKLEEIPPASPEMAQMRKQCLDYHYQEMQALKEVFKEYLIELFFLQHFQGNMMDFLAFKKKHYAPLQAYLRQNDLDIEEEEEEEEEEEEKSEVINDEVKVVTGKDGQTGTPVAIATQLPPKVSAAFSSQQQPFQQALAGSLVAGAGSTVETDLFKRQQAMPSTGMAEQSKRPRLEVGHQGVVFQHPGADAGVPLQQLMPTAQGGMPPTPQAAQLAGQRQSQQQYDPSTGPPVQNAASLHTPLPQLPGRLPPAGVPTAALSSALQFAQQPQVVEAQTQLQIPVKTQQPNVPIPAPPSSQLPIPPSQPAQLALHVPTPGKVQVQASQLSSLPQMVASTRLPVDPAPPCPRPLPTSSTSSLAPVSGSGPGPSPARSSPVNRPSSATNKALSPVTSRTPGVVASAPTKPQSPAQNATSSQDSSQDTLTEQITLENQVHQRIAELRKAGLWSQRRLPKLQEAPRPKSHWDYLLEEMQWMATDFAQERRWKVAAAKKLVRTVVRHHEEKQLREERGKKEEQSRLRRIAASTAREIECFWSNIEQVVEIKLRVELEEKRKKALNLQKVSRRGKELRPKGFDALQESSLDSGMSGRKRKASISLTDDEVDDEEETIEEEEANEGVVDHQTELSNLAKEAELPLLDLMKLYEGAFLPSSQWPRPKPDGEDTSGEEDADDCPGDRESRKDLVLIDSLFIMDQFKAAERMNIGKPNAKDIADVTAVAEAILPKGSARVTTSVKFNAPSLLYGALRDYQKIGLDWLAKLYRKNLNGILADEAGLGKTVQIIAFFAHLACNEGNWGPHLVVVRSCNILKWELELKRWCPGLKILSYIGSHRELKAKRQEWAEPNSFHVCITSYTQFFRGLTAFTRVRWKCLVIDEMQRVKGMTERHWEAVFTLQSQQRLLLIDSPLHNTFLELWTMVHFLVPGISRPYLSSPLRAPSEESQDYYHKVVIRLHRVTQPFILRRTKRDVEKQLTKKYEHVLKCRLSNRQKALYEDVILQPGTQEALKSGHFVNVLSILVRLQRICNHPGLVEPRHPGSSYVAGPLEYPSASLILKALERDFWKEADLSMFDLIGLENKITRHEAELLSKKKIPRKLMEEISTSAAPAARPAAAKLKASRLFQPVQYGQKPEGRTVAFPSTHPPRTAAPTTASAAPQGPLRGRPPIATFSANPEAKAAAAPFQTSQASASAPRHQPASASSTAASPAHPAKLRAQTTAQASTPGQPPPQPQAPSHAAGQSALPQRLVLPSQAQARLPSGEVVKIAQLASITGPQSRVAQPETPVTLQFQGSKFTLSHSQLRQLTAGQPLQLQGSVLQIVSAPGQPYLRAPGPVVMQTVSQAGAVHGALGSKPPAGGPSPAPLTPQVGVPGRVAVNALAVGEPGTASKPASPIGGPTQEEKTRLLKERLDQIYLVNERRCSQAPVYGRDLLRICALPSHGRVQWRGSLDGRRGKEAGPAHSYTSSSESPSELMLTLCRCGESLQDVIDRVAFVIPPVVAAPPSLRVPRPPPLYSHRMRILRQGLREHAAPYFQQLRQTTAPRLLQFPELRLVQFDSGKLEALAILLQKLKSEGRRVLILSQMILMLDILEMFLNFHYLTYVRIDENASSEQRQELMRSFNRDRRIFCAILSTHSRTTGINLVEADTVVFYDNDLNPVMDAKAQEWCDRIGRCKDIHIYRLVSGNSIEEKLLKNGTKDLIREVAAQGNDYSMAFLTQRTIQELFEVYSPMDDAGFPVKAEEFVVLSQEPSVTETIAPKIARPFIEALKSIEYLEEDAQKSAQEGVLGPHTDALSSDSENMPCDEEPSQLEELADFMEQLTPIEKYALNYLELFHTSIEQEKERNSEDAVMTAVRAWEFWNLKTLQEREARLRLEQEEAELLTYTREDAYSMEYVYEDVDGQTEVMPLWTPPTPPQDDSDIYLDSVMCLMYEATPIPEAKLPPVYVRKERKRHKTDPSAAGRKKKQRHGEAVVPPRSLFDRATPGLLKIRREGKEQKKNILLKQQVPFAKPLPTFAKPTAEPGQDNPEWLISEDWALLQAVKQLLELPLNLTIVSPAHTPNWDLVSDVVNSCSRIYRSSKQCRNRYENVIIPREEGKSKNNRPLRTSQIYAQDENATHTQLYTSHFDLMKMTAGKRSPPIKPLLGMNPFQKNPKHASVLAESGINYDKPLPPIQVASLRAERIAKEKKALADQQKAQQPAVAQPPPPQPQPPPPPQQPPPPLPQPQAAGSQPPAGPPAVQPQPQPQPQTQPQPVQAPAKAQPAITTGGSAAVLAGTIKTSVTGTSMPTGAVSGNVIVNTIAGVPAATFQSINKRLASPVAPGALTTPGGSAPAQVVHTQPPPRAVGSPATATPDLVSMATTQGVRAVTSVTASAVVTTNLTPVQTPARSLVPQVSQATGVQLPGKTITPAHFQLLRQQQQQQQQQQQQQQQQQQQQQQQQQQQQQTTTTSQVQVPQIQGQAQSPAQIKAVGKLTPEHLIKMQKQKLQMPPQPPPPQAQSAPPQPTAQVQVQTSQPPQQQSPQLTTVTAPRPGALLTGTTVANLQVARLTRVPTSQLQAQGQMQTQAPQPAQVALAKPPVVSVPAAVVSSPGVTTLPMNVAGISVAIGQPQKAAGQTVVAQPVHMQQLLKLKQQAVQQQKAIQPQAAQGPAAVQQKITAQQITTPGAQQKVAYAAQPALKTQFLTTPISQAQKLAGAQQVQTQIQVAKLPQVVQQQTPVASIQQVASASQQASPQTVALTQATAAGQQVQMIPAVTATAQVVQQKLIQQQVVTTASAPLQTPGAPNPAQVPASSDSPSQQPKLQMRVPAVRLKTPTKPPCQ
Chain of UniProt Q86UY5 (Q86UY5 whole entry, looked up): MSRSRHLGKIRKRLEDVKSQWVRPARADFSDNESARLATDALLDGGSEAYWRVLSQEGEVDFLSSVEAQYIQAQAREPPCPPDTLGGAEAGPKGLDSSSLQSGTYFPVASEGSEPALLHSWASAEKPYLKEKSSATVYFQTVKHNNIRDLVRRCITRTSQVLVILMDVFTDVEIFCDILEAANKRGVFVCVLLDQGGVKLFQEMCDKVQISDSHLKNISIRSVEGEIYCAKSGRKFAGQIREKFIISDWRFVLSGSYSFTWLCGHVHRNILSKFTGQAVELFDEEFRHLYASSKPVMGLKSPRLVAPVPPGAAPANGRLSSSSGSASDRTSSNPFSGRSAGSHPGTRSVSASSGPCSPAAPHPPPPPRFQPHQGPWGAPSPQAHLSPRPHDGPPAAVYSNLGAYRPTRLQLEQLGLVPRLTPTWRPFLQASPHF
Chain of UniProt A6NHQ2 (A6NHQ2 whole entry, looked up): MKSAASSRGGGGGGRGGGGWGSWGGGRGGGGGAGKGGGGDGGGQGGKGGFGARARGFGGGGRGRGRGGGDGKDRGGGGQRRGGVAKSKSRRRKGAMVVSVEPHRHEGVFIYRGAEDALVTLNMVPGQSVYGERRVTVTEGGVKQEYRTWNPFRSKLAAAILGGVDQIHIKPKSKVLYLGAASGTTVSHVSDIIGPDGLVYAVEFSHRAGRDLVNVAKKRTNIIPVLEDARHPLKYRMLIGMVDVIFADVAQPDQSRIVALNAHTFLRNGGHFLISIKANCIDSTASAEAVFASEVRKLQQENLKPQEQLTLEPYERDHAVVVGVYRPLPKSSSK
Chain of UniProt P62942 (P62942 whole entry, looked up): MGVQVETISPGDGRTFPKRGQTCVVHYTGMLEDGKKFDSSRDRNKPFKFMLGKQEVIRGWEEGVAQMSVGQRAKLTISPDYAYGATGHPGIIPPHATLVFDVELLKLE

| Target | log2 fold change [1] | log2 fold change [2] | log2 fold change [3] | log2 fold change [4] | log2 fold change [5] | log2 fold change [6] | log2 fold change [7] | log2 fold change [8] | log2 fold change [9] | log2 fold change [10] | log2 fold change [11] | log2 fold change [12] | log2 fold change [13] | log2 fold change [14] | log2 fold change [15] |
| --- | --- | --- | --- | --- | --- | --- | --- | --- | --- | --- | --- | --- | --- | --- | --- |
| FBLL1 (UniProt A6NHQ2) | 0.006 | -0.015 | -0.048 | -0.101 | 0 | -0.07 | -0.009 | 0.026 | -0.037 | 0 | 0.006 | 0.094 | 0.034 | -0.017 | -0.014 |
| FAM83A (UniProt Q86UY5) | -0.007 | -0.069 | -0.028 | -0.016 | -0.033 | -0.088 | -0.08 | 0.034 | 0.004 | -0.019 | -0.049 | -0.417 (active) | -0.034 | -0.052 | -0.002 |
| EEF1A1, A0A087WVQ9 | 0.124 | 0.012 | 0.006 | 0.044 | 0.002 | -0.025 | -0.001 | 0.024 | 0.013 | 0.016 | -0.025 | -0.541 (active) | -0.002 | -0.022 | 0.015 |
| FKBP1A (UniProt P62942) | 0.023 | 0.002 | -0.005 | 0.081 | -0.103 | 0.012 | 0.038 | -0.005 | 0.002 | -0.039 | -0.154 | 0.036 | -0.006 | 0.068 | 0.049 |
| GAMT (UniProt Q14353) | -0.017 | 0.022 | 0.03 | 0.129 | -0.025 | -0.043 | -0.137 | 0.024 | -0.016 | -0.002 | -0.046 | -0.423 (active) | -0.008 | -0.049 | -0.001 |
| DYRK1A (UniProt Q13627) | -0.018 | 0.062 | -0.021 | 0.031 | 0.033 | -0.026 | -0.06 | 0.072 | -0.01 | -0.013 | 0.021 | -0.253 | 0.247 (active) | 0.01 | 0.005 |
| G6PD isoform 2 (UniProt P11413) | 0.013 | -0.008 | 0.01 | -0.012 | -0.01 | -0.021 | 0.016 | 0.012 | -0.035 | 0.008 | 0.008 | -0.46 (active) | -0.008 | -0.003 | 0.032 |
| FYB1 isoform 3 (UniProt O15117) | 0.042 | 0.004 | -0.017 | -0.025 | 0.001 | -0.068 | -0.012 | 0.034 | 0.005 | 0.021 | 0.007 | 0.002 | -0.021 | 0 | -0.006 |
| ERBIN isoform 8 (UniProt Q96RT1) | 0.012 | -0.027 | 0.051 | -0.015 | 0.018 | -0.029 | -0.005 | 0.018 | 0 | 0.001 | -0.016 | -0.008 | -0.001 | -0.017 | -0.002 |
| EHHADH (UniProt Q08426) | -0.048 | -0.091 | -0.011 | 0.045 | -0.047 | -0.072 | 0.052 | -0.003 | 0.025 | 0.097 |  | 0.706 (active) | -0.035 | -0.048 | -0.013 |
| EIF2D (UniProt P41214) | -0.034 | 0.028 | -0.027 | -0.009 | 0.002 | -0.064 | 0.024 | 0.04 | 0.008 | -0.041 | 0.03 | -0.385 (active) | 0.032 | 0.04 | 0.02 |
| FANCD2 isoform 1 (UniProt Q9BXW9) | 0.015 | -0.002 | -0.066 | 0.048 | 0 | -0.238 (active) | -0.037 | 0.018 | 0.033 | -0.124 | 0.078 | -0.25 (active) | -0.012 | 0.008 | -0.005 |
| EP400 isoform 5 (UniProt Q96L91) | -0.05 | -0.04 | 0.001 | -0.025 | -0.005 | -0.014 | 0.04 | 0.012 | 0.019 | -0.003 | -0.047 | -0.279 (active) | 0.024 | -0.025 | -0.021 |
| FBXO9 (UniProt Q9UK97) | -0.076 | 0.003 | 0.059 | 0.02 | 0.021 | -0.045 | -0.092 | 0.177 | 0.127 | 0.127 | -0.154 | -0.135 | 0.009 | -0.046 | -0.188 |
| FTSJ1 (UniProt Q9UET6) | -0.013 | -0.039 | -0.016 | -0.007 | -0.007 | -0.032 | -0.054 | 0.035 | -0.001 | 0.029 | -0.024 | -0.326 (active) | 0.024 | 0.009 | 0.05 |
| GATAD2A isoform 3 (UniProt Q86YP4) | 0.041 | 0.001 | 0.006 | -0.009 | 0.001 | -0.074 | -0.009 | 0.032 | 0.002 | -0.024 | 0.023 | -0.213 (active) | -0.028 | 0.019 | -0.001 |
| ENO1, A0A2R8YEM5 | -0.021 | -0.017 | -0.013 | 0.002 | -0.021 | -0.005 | 0.053 | -0.026 | 0.002 | -0.008 | -0.032 | 0.119 | -0.005 | 0.017 | 0.04 |
